Results reported in ChEMBL document CHEMBL3988442, “University of Dundee, Small-Polar-MMV Screening Library” (2021).
About 13,000 (27%) of roughly 48,000 compounds showed an effect of 50% or more. This is one part of the list.

System: Wolbachia pipientis
Assay: Anti-Wolbachia Cell-Based Screen
Format: functional
Set-up: scale not given: in the data most compounds retested in dose-response had high values
Conditions: 5 µM

SMILES | Percent Effect [%]
COc1ccc(N(CCC(N)=O)C(=O)CSc2ccc(Cl)cc2)cc1 | -20.11
CNS(=O)(=O)c1cc(C(=O)NC2COc3ccccc3C2)ccc1OC (configuration not stated) | -1.094
O=C(CC1CCCC1)N1CCN2C[C@@H](CO)[C@H](c3ccccc3)[C@H]2C1 | 76.76
CCOC(=O)CC(C)Nc1nc(C2CCCC2)nc2c1cnn2C (configuration not stated) | -2.112
CC(C)c1nc(O)c2nnn(C[C@H]3CCCN(Cc4ccsc4)C3)c2n1 | 131.3
CCC(C)NC(=O)CS(=O)(=O)Cc1cc(C)ccc1C (configuration not stated) | -1.911
O=C(CC1CC1)N[C@@H]1CN(C(=O)c2cccs2)C[C@@H]2CCCO[C@@H]21 | 73.18
O=C(Cc1ccccn1)N1C[C@@H](Oc2cccnc2)[C@H]2OCCC[C@H]21 | 93.72
CC(=O)N1CCC(C(=O)NCCN2CCC(C)CC2)CC1 | -2.341
CCCc1nnsc1C(=O)N1CCN(CC(O)c2ccco2)CC1.Cl (configuration not stated) | -2.42
COc1ccc(C(C)(C)C(=O)NCc2n[nH]c(=O)[nH]2)cc1 | -12.5
O=C(CC1CCc2ccccc21)NC1(C(=O)O)CCOCC1 (configuration not stated) | -1.321
Cn1cc(CN2CCO[C@H]3C(Cn4cccn4)CC[C@@H]32)cn1 (some centres not stated) | 5.846
CCOC1CC2(CCN(C(=O)COC)CC2)c2cc(C)ccc21 (configuration not stated) | 10.7
Cc1cccc(C(=O)N2CCO[C@H]3[C@H](OCCN(C)C)CC[C@@H]32)n1 | 97.76
CNC(=O)c1[nH]nc2ccc(I)cc12 | 8.904
CN(Cc1ccccc1Cl)C(C(=O)O)c1ccc(F)c(CO)c1 (configuration not stated) | -0.8463
c1ccc2c(N3CCOCC3)cnnc2c1 | 28.28
COc1ccc(-n2ncc(C(C)NC3CCSCC3)c2C)cc1 (configuration not stated) | -4.294
N#Cc1ccc(CNC(=O)C2=NN(c3ccccc3)C(=O)CN2)cc1 | -19.54
Cc1noc(C2CCC3(CCN(C(=O)c4ccncn4)CC3)O2)n1 (configuration not stated) | 97.14
Cc1ccc(F)c(CNc2ccn(CCC(N)=O)n2)c1 | -13.86
CC(C)(C)c1nnc(CN2CCOC(Cn3cncn3)C2)o1 (configuration not stated) | 5.198
CN(Cc1ccccc1)C(=O)CN1CCCCC1Cn1cncn1 (configuration not stated) | -0.2947
CCOc1ccnc(N2CCN(C(=O)CCc3ccncc3)CC2)n1 | -7.253
COc1ccc(C)cc1C(C)NC(=O)Cn1ccc(=O)n(C)c1=O (configuration not stated) | 121.4

SMILES | Percent Effect [%]
CCCn1ncnc1C(C)NC(=O)C1CCN(C(C)C)CC1 (configuration not stated) | -2.448
CCOc1ncnc2c1CCN(Cc1cccs1)CC2.O=C(O)C(F)(F)F | -4.6
Cc1ccc(C)c(OC2CCN(C(=O)c3ccc(O)nc3)CC2)c1 | -12.69
O=C(CNC(=O)c1ccccc1Cl)Nc1nccs1 | 1.164
CN1CCOCC12CCN(c1ccc(C#N)cc1)CC2.O=C(O)C(F)(F)F | -6.092
CCOc1ccc(S(=O)(=O)NCc2cccnc2N(C)C)cc1 | -21.99
CCC(Nc1nc(C)nc2c1cnn2C)c1ncnn1CC (configuration not stated) | 13.02
CN(C)CCC1CCCCN1Cc1cnc(-c2ccccn2)nc1 (configuration not stated) | -28.12
CN(C)c1ccc(C(=O)N2CCCC2c2cnn(C)c2)nn1 (configuration not stated) | 5.055
COc1ccc(C(=O)N2C[C@@H](C)[C@@](C)(O)C2)cc1N1CCOCC1 | -1.788
O=S1(=O)C[C@@H]2[C@H](C1)N(Cc1cccc(O)c1)CCN2CC1CC1 | -9.844
Cc1cc2[nH]c(CN3CCOC(c4ccc(F)cc4)C3)cc(=O)n2n1 (configuration not stated) | -0.7414
CC(O)C(=O)N1CCC(c2nccn2Cc2cscn2)CC1 (configuration not stated) | -11.64
Cn1ccc(C(=O)N2CCC(Cc3cccc4ncccc34)CC2)n1 | 112
O=C(NCCNS(=O)(=O)c1cc(F)cc(F)c1)c1ccoc1 | 3.11
COCc1noc(CN2CC(=O)N(C)c3ccccc3C2=O)n1 | -11.96
Cc1cccc(C(=O)N2CCN(c3ccc(-n4cccc4)nn3)CC2)c1 | 0.6328
CNC(=O)[C@H]1C[C@H]2OCC[C@H]2N(Cc2cccc3ccccc23)C1.O=C(O)C(F)(F)F | 25.43
CCc1csc(C2CCCN(C(=O)c3ncccn3)C2)n1 (configuration not stated) | 104
CC1CN(c2ncnc3sccc23)CCN1c1nccs1 (configuration not stated) | 102.8
COCCCN(C)S(=O)(=O)c1ccc(Cl)cc1C#N | -9.182
Cc1ccc(CN(Cc2ccccn2)C(=O)C2CCCCCN2C)s1 (configuration not stated) | -49.91
Cc1ccc(-n2ncc(C(=O)N3CCCC3c3cnn(C)c3)c2C)cc1 (configuration not stated) | 102.1
Cn1cnc(S(=O)(=O)N2C[C@H](OCC3CC3)[C@H]3OCCC[C@H]32)c1.O=C(O)C(F)(F)F | -7.803
CC(C)c1cc(NC(=O)CN2CCCC(Cn3cncn3)C2)on1 (configuration not stated) | 3.767
CNC(=O)N1CCC2(CC1)C(=O)N(C)c1c(F)cccc12 | 16.38

SMILES | Percent Effect [%]
CC(C)OCC(=O)N1CCC(c2ncncc2-c2ccnc(N)c2)C1 (configuration not stated) | 123.4
NC(=O)CN1CC[C@@]2(O)CCCC[C@H]2[C@@H]1c1ccc2c(c1)OCO2 | 128.7
CCOCC1CC2(CCN(C(=O)C3CCSCC3)CC2)CO1 (configuration not stated) | -12.12
CC(C(=O)Nc1ncccn1)N1CCc2[nH]nc(C(F)(F)F)c2C1 (configuration not stated) | -12.45
O=C(Cc1ccccn1)N1CCC2(CC1)[C@H](O)C[C@@H]2O | 131.3
O=C(CC(F)(F)F)N1C[C@H]2CN(CC3CC3)C(=O)[C@H]2C1 | -26.88
Cc1nccn1CCCN1CCCC(c2nccn2CC2CCC2)C1 (configuration not stated) | 94.54
CCN(CC1CCOC1)C(=O)c1cc(OC)c2c(c1)OCCO2 (configuration not stated) | -3.228
CC(C)Cc1ncc2c(n1)CN(c1cc(NC3CC3)nc(N)n1)C2 | 10.04
NC(=O)C1CCN(C(=O)NCc2ccc(-c3ccn[nH]3)cc2)CC1 | 110.5
CCN(Cc1nccn1C)C(=O)c1ccc(NCc2cnn(C)c2)nc1 | -21.14
CN(C)C[C@@H]1CN(C(=O)Cc2cccc(O)c2)C[C@@H]1CO | -7.089
O=C(c1ccc2c(c1)[nH]c(=O)n2C1CCCC1)N1CCSCC1 | 1.159
COc1ccc2c(c1)CN(CC1CC1)C(=O)CCN2CC(C)(C)O | 98.75
CC(CC(=O)Nc1ccc(C(=O)N(C)C)c(Cl)c1)n1cccc1 (configuration not stated) | -5.842
Cc1noc(-c2ccnc(N3CCN(C4CCOCC4)CC3)c2)n1 | 8.096
Cc1noc(C2CCN(C(=O)c3cc(Cl)c(Cl)n3C)CC2)n1 | -8.55
O=C(CN1CCCc2c(F)cc(Br)cc21)N1CCCC1 | -2.164
NC(=O)NCC1CCCCN1C(=O)c1cc(F)cc(F)c1 (configuration not stated) | 94.01
Cc1ccc(CN2Cc3c(C(=O)N(C)C)nn(C)c3C2)s1.O=C(O)C(F)(F)F | -8.124
CS(=O)(=O)N1CCC2(CCN(C(=O)c3cccs3)CC2)CC1 | 95.21
O=C(NCCNC1CCN(c2nccs2)CC1)c1cccs1 | -5.805
CN(C)CCN1CCO[C@H]2CN(C(=O)C3CCOCC3)C[C@H]21 | -13.47
CC1c2ncc(Cn3cccn3)n2CCN1S(C)(=O)=O.O=C(O)C(F)(F)F (configuration not stated) | 89.72
CCc1nccn1C1CCCN(C(=O)Cc2n[nH]c3ccccc23)C1 (configuration not stated) | -2.139
Cc1nc(C)n(CC2CCCN(Cc3nc(C4CC4)no3)C2)n1 (configuration not stated) | 2.839

SMILES | Percent Effect [%]
Cc1ccc(C(=O)NCC2CCCCO2)c(=O)[nH]1 (configuration not stated) | 8.158
COc1ccccc1OC1CCN(C(=O)c2c[nH]c(=O)[nH]c2=O)CC1 | -1.274
Cc1nc(NC(=O)NC2CC(=O)N(C(C)C)C2)nn1C(C)C (configuration not stated) | -10.65
CCC(C)(NCC(=O)N(c1ccccc1)C(C)C)c1nc(C)cs1 (configuration not stated) | -6.604
OCC1(Cc2ccc(Cl)cc2)CCN(Cc2cccnc2)CC1 | -27.42
CCS(=O)(=O)N1Cc2nccn2CC(Cn2cncn2)C1 (configuration not stated) | 101.6
c1ccc(OCCN2CCC(c3nnc(-c4cccnc4)o3)CC2)cc1 | 108.1
Cc1cncc(C2CCCN(Cc3ccncc3)C2)n1 (configuration not stated) | 93.31
Cn1ccnc1C1CCCN(C(=O)c2ccncc2F)C1 (configuration not stated) | 111.1
CC(C)C(C)NC(=O)Nc1ccc(F)c(C(N)=O)c1 (configuration not stated) | 114.2
COc1ccccc1CN1C(=O)O[C@@H]2CN(c3nc(C)cnc3C)C[C@@H]21 | -4.864
CC(OCC1CC1)C(=O)N1CCCN(Cc2cnn(C)c2)CC1 (configuration not stated) | 6.432
CN(Cc1cn2c(n1)CN(Cc1ccc(F)cc1)CC2)Cc1ccco1.O=C(O)C(F)(F)F.O=C(O)C(F)(F)F | 12.2
CCCc1nn(Cc2ccc(Br)s2)c(=O)o1 | 114.1
CCOCCCNC(=O)CN(c1cccc(F)c1)S(C)(=O)=O | 112.7
CC(=O)N[C@@H]1CN(CC(=O)NCc2ccccc2C)C[C@H]1C(C)C | -3.086
Cc1ccc(C(=O)N2C[C@@H]3CN(c4ncccn4)C[C@@H]3C2)cn1 | 1.13
O=C(Nc1ccc(N2CCOCC2)nc1)N1CCc2sccc2C1 | -5.037
CCCC(C#N)NC(=O)Cc1csc(CC)n1 (configuration not stated) | -2.381
O=C1CCCc2nccc(-c3ccccc3)c21 | -3.137
COCC(=O)N1CCN(C)C(=O)C(Cc2ccc(-c3cccs3)cc2)C1 (configuration not stated) | 126.7
Cc1cccc(CS(=O)(=O)NCC(O)Cc2ccccc2)c1 (configuration not stated) | 2.043
COc1ccc(NC(=O)N2CCC(c3nnc[nH]3)CC2)cc1C | -18.03
CCN(C)CC1CCN(S(=O)(=O)c2cc(C)c(F)cc2Cl)C1 (configuration not stated) | 6.524
